± gives the standard deviation of the averaged measurements.
Tests used:
Drosophila melanogaster [1] = experiment: olfactory response index (dipstick assay) (fraction of flies (RI; 1 aversion, 0.5 indifferent, 0 attraction)); higher = stronger aversion to the odorant; details: odorant concentration: 1% v/v, male
Drosophila melanogaster [2] = experiment: as above; details: odorant concentration: 1% v/v, female
[3] = genotype (tubulin-GAL4 x UAS-RNAi line; control = progenitor): A5
[4] = genotype (tubulin-GAL4 x UAS-RNAi line; control = progenitor): control
[5] = genotype (tubulin-GAL4 x UAS-RNAi line; control = progenitor): obp 18a
[6] = genotype (tubulin-GAL4 x UAS-RNAi line; control = progenitor): obp 22a
[7] = genotype (tubulin-GAL4 x UAS-RNAi line; control = progenitor): obp 28a
[8] = genotype (tubulin-GAL4 x UAS-RNAi line; control = progenitor): obp 56a
[9] = genotype (tubulin-GAL4 x UAS-RNAi line; control = progenitor): obp 56c
[10] = genotype (tubulin-GAL4 x UAS-RNAi line; control = progenitor): obp 56f
[11] = genotype (tubulin-GAL4 x UAS-RNAi line; control = progenitor): obp 57a
[12] = genotype (tubulin-GAL4 x UAS-RNAi line; control = progenitor): obp 57b
[13] = genotype (tubulin-GAL4 x UAS-RNAi line; control = progenitor): obp 58c
[14] = genotype (tubulin-GAL4 x UAS-RNAi line; control = progenitor): obp 59a
[15] = genotype (tubulin-GAL4 x UAS-RNAi line; control = progenitor): obp 83a
[16] = genotype (tubulin-GAL4 x UAS-RNAi line; control = progenitor): obp 83c
[17] = genotype (tubulin-GAL4 x UAS-RNAi line; control = progenitor): obp 93a
[18] = genotype (tubulin-GAL4 x UAS-RNAi line; control = progenitor): obp 99b
[19] = genotype (tubulin-GAL4 x UAS-RNAi line; control = progenitor): obp 56h
[20] = genotype (tubulin-GAL4 x UAS-RNAi line; control = progenitor): obp 58b

SMILES	olfactory response index (Drosophila melanogaster [1]; [3])	olfactory response index (Drosophila melanogaster [1]; [4])	olfactory response index (Drosophila melanogaster [1]; [5])	olfactory response index (Drosophila melanogaster [1]; [6])	olfactory response index (Drosophila melanogaster [1]; [7])	olfactory response index (Drosophila melanogaster [1]; [8])	olfactory response index (Drosophila melanogaster [1]; [9])	olfactory response index (Drosophila melanogaster [1]; [10])	olfactory response index (Drosophila melanogaster [1]; [11])	olfactory response index (Drosophila melanogaster [1]; [12])	olfactory response index (Drosophila melanogaster [1]; [13])	olfactory response index (Drosophila melanogaster [1]; [14])	olfactory response index (Drosophila melanogaster [1]; [15])	olfactory response index (Drosophila melanogaster [1]; [16])	olfactory response index (Drosophila melanogaster [1]; [17])	olfactory response index (Drosophila melanogaster [1]; [18])	olfactory response index (Drosophila melanogaster [1]; [19])	olfactory response index (Drosophila melanogaster [2]; [3])	olfactory response index (Drosophila melanogaster [2]; [4])	olfactory response index (Drosophila melanogaster [2]; [5])	olfactory response index (Drosophila melanogaster [2]; [6])	olfactory response index (Drosophila melanogaster [2]; [7])	olfactory response index (Drosophila melanogaster [2]; [8])	olfactory response index (Drosophila melanogaster [2]; [9])	olfactory response index (Drosophila melanogaster [2]; [10])	olfactory response index (Drosophila melanogaster [2]; [11])	olfactory response index (Drosophila melanogaster [2]; [12])	olfactory response index (Drosophila melanogaster [2]; [20])	olfactory response index (Drosophila melanogaster [2]; [13])	olfactory response index (Drosophila melanogaster [2]; [14])	olfactory response index (Drosophila melanogaster [2]; [15])	olfactory response index (Drosophila melanogaster [2]; [16])	olfactory response index (Drosophila melanogaster [2]; [17])	olfactory response index (Drosophila melanogaster [2]; [18])	olfactory response index (Drosophila melanogaster [2]; [19])
CC(C)=CCCC(C)=CC=O (mixture of isomers) [citral]	0.266 ± 0.06	0.226 ± 0.041	0.202 ± 0.06	0.17 ± 0.11	0.387 ± 0.092	0.0537 ± 0.02	0.186 ± 0.067	0.452 ± 0.042	0.215 ± 0.046	0.321 ± 0.11	0.166 ± 0.046	0.517 ± 0.0054	0.101 ± 0.099	0.292 ± 0.16	0.285 ± 0.083	0.0832 ± 0.075	0.226 ± 0.13	0.595 ± 0.02	0.674 ± 0.046	0.292 ± 0.12	0.474 ± 0.18	0.552 ± 0.055	0.195 ± 0.075	0.606 ± 0.034	0.639 ± 0.027	0.636 ± 0.17	0.642 ± 0.097	0.687 ± 0.15	0.409 ± 0.19	0.68 ± 0.086	0.479 ± 0.091	0.262 ± 0.091	0.536 ± 0.16	0.317 ± 0.01	0.66 ± 0.13
CC(=O)OCCC(C)C [isoamyl acetate]	0.156 ± 0.046	0.228 ± 0.095	0.362 ± 0.29	0.238 ± 0.1	0.237 ± 0.067	0.419 ± 0.15	0.373 ± 0.16	0.58 ± 0.23	0.192 ± 0.015	0.215 ± 0.071	0.173 ± 0.11	0.629 ± 0.17	0.339 ± 0.15	0.321 ± 0.13	0.343 ± 0.14	0.23 ± 0.083	0.348 ± 0.16	0.442 ± 0.16	0.707 ± 0.066	0.34 ± 0.095	0.625 ± 0.1	0.488 ± 0.25	0.665 ± 0.19	0.832 ± 0.067	0.497 ± 0.18	0.465 ± 0.13	0.583 ± 0.29	0.364 ± 0.2	0.471 ± 0.14	0.733 ± 0.07	0.594 ± 0.099	0.6 ± 0.054	0.702 ± 0.097	0.499 ± 0.14	0.659 ± 0.12
Cc1cnccn1 [2-methylpyrazine]	0.457 ± 0.04	0.104 ± 0.039	0.178 ± 0.049	0.155 ± 0.17	0.085 ± 0.043	0.176 ± 0.094	0.293 ± 0.15	0.151 ± 0.066	0.238 ± 0.096	0.261 ± 0.04	0.116 ± 0.1	0.397 ± 0.041	0.305 ± 0.16	0.218 ± 0.18	0.111 ± 0.044	0.1 ± 0.087	0.233 ± 0.078	0.623 ± 0.14	0.415 ± 0.074	0.358 ± 0.17	0.394 ± 0.084	0.527 ± 0.068	0.318 ± 0.099	0.458 ± 0.14	0.674 ± 0.013	0.532 ± 0.066	0.543 ± 0.082	0.159 ± 0.054	0.304 ± 0.15	0.552 ± 0.3	0.478 ± 0.062	0.431 ± 0.12	0.506 ± 0.13	0.381 ± 0.059	0.393 ± 0.099
CCc1cnccn1 [2-ethylpyrazine]	0.416 ± 0.069	0.118 ± 0.067	0.0666 ± 0.045	0.0894 ± 0.038	0.472 ± 0.092	0.194 ± 0.068	0.206 ± 0.11	0.247 ± 0.11	0.114 ± 0.085	0.0743 ± 0.059	0.144 ± 0.016	0.385 ± 0.17	0.221 ± 0.036	0.167 ± 0.082	0.342 ± 0.071	0.146 ± 0.061	0.319 ± 0.058	0.581 ± 0.074	0.524 ± 0.027	0.393 ± 0.2	0.435 ± 0.1	0.581 ± 0.0069	0.409 ± 0.078	0.497 ± 0.13	0.568 ± 0.16	0.304 ± 0.2	0.4 ± 0.14	0.256 ± 0.14	0.419 ± 0.22	0.638 ± 0.033	0.567 ± 0.092	0.522 ± 0.12	0.552 ± 0.076	0.159 ± 0.089	0.492 ± 0.14
